# Experimental data reported in the supplement of paper PMC7556523.
# Values without a mark were called inactive.
# Key:
# [1] = tested on: Sporothrix brasiliensis CBS 133006; test: growth inhibition relative to untreated control; higher = more growth inhibition (more antifungal activity), active = 80 or more; extreme values may be limits of the assay; details: 1 µM; 48 h
# Method in brief: (§1)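 Before testing, the reference isolates were kept in brain heart infusion broth with 2% glucose at 36°C for 7 days to give yeast-form cells. These cells, at 1 x 10^5 CFU/ml, received library compounds at a final 1 μM and were held 48 h at 35°C in 5% CO2. Growth was checked by eye under an inverted light microscope and quantified spectrophotometrically in quadruplicate, and the value is percent growth inhibition versus untreated cells.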
# [2] = tested on: Sporothrix schenckii ATCC 32286; test: as above; details: 1 µM; 48 h
# Method in brief: as §1
Structure (SMILES),growth inhibition [1],growth inhibition [2]
Cn1ncc2c(N3CCOCC3)nc(NCCc3c[nH]c4ccccc34)nc21,8.25%,0%
CCC(=O)Nc1ccccc1C(=O)Nc1ccccn1,0%,1.5%
CC(=O)NCC1CN(c2ccc(-c3ccc(CNCc4cn[nH]n4)cc3)c(F)c2)C(=O)O1 (stereo not drawn),15.5%,0%
CC1COC2(CCN(c3nc(=O)c4cc(C(F)(F)F)cc([N+](=O)[O-])c4s3)CC2)O1 (stereo not drawn),15%,1.5%
Cc1ccc2cc(C3NC(=O)c4ccccc4N3)c(Cl)nc2c1 (stereo not drawn),8%,4%
Cc1c[nH]c(CCNC(=O)c2cc(-c3ccc(Cl)cc3)cs2)n1,4%,0%
NCC(=O)N1CCn2c(nc(-c3ccccc3)c2Nc2ccc3c(c2)OCO3)C1,0%,0.5%
CCOc1ccc(OCC(=O)Nc2cc(C)cc(C)c2)cc1,12.2%,18%
CC1=Nc2ccc(Cl)cc2C(O)(c2ccc(C)cc2)N1CCN1CCCCC1 (stereo not drawn),12.2%,1.25%
CCn1ncc2c(NC3CCOCC3)c(CNC(=O)c3ccnn3C)c(C)nc21,4.25%,0%
CCCn1c(CNc2ccccc2O)nc2ccccc21,11.2%,13.2%
CC(C)c1ncc(-c2ccncc2)c([C@H]2CC[C@H](CNC(=O)c3cccnc3)CC2)n1,4.5%,8.25%
C[C@]1(COc2ccc(N3CCC(Oc4ccc(OC(F)(F)F)cc4)CC3)cc2)Cn2cc([N+](=O)[O-])nc2O1,7.25%,4.5%
Cc1ccc2oc(-c3cc(NC(=O)Cc4ccccc4)ccc3Cl)nc2c1,14.5%,11.2%
COc1cc(C2=NCCN2)ccc1-n1cc(-c2cccc(C3=NCCN3)c2)nn1,18.5%,5.5%
Cc1cc(OCC(=O)NCc2ccccc2)c2cc(Br)ccc2n1,10%,4%
CC(Oc1cccc(Cl)c1)C(=O)Nc1ccc2oc(-c3ccncc3)nc2c1 (stereo not drawn),20%,4.25%

Structure (SMILES),growth inhibition [1],growth inhibition [2]
COc1cc(CN2CCC3(C=Cc4ccccc43)CC2)cc2c1OCO2,4.25%,3.25%
O=C(Nc1ccc(F)c(-c2nc3cc(-c4ccccc4)cnc3[nH]2)c1)N1CCCC1,12.5%,7.75%
N#CCN(CCCCN1CCN(c2ccc(F)cc2)CC1)C(=O)OCc1ccccc1,11.2%,2.5%
Cc1ccc(-c2cc(C(=O)Nc3cccnc3)c3cc(Br)ccc3n2)cc1,25.2%,0%
Cc1cc(NC(=O)c2ccc(Oc3ccc(Cl)cc3O)o2)no1,18.8%,2.75%
CS(=O)(=O)c1ccc(C(=O)N(CC2CCCO2)c2nc3ccccc3s2)cc1[N+](=O)[O-] (stereo not drawn),27.2%,19%
CCCc1ccc(S(=O)(=O)Nc2ccc(CN3CCN(CC4CC4)CC3)cc2)cc1,25.5%,2.25%
O=C(C1CCCCC1)N1CC(=O)N2CCc3ccccc3C2C1 (stereo not drawn),2.25%,10.2%
CN1CCC(NCc2cccc(-c3ccc(S(=O)(=O)NCc4ccccc4)cc3)c2)CC1,8%,13.5%
CCN(CC)CCCCCCNc1cc(OC)cc2c(C)ccnc12,7%,2.25%
COc1ccc(-c2cnc3cnc(-c4cccc(OC(C)C)c4)cn23)cc1,10.2%,12%
Cc1cc(Cl)c(S(=O)(=O)N2CCCC2)cc1OCC(=O)NC1CCCCC1,8%,0%
O=C(NC1CC1)c1ccc(N2CCOc3ccc(Cl)cc32)s1,7%,11.8%
Cc1nn2c(=O)c3c([nH]c2c1-c1ccc(Cl)cc1)CCCC3,12.8%,15.8%
COc1cccc(-n2nnnc2S(=O)(=O)Cc2ccccc2)c1,19%,6%
O=C(NC1CC1)c1ccc(CSCc2ccccc2Cl)o1,6.25%,2%
COc1ccc(Oc2ccc([C@@H](C)N(C)c3ncc4c(N)nc(N)nc4n3)cc2)cc1,5.75%,4.25%
